Source: PubChem BioAssay (Tox21)
Results filed as inconclusive are left out. Activity calls are given as the source filed them. Calls come from the whole dose curve.

Assay: p53 small molecule agonists, cell-based qHTS assay with human liver microsomes (AID 1963577);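 note: p53 response element beta-lactamase reporter cells with liver microsomes plus NADPH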
Conditions: HCT-116 p53RE-bla with human liver microsomes, ratio, 16 h; series mostly up to 66 µM; activation: at the top concentration
Excerpt: National Center for Advancing Translational Sciences [NCATS]
Division of Preclinical Innovation [DPI]
U.S. Environmental Protection Agency [EPA]
National Institutes of Environmental Health Sciences [NIEHS]
National Toxicology Program [NTP]
U.S. Food and Drug Administration [FDA]
p53, a tumor suppressor protein, is activated following cellular insult, including DNA damage and other cellular stresses. The activation of p53 regulates cell fate by inducing DNA repair, cell cycle arrest, apoptosis, or cellular senescence. The activation of p53, therefore, is a good indicator of DNA damage and other cellular stresses. […] The activation of the reporter gene under culture conditions can be detected by fluorescence intensity.
Tox21 Assay Protocol Summary:
The p53RE-bla cells were dispensed at 4,000cells/3ul/well in 1536-well black-clear bottom plates. After the assay plates were incubated at 37 C, 5% CO2 incubator for 5 hours, 23 nL of compounds dissolved in DMSO, positive controls or DMSO only was transferred to the assay plate. Following compound addition, 3 uL of human liver microsomes (XenoTech, Kansas City, KS) at final concentration of 0.5 mg/mL and 1uL of Beta-Nicotinamide adenine dinucleotide 2-phosphate (NADPH) at final concentration of 0.5 mg/mL were transferred to the assay plate. The plates were incubated at 37 C for 16 hours. 1 uL of LiveBLAzer detection mixture was added to each well and the plates were incubated at room temperature in the dark for 2 h.
% is set by controls: 0 for no effect and ±100 for the full control effect.

SMILES | activation | Potency
Cc1sccc1Br | 3.94% [at 30.3 µM] (inactive) | –
CCCOCCOCCO | 0.77% (inactive) | –
CC(CO)CO | 1.42% (inactive) | –
NCCNCCO | -1.13% (inactive) | –
CCC(C)(C)CC | -11.3% (inactive) | –
Cc1ccc(C(=O)Nc2ccc(S(=O)(=O)O)c3cc(S(=O)(=O)O)cc(S(=O)(=O)O)c23)cc1NC(=O)c1cccc(NC(=O)Nc2cccc(C(=O)Nc3cc(C(=O)Nc4ccc(S(=O)(=O)O)c5cc(S(=O)(=O)O)cc(S(=O)(=O)O)c45)ccc3C)c2)c1 | 0.225% [at 30.3 µM] (inactive) | –
O=C(O)CONC(=O)c1ccccc1 | 0.352% (inactive) | –
O=Nc1ccc(NO)cc1 | 2.06% (inactive) | –
CN1N=C(C(N)=O)CCC1=O | -4.54% [at 30.3 µM] (inactive) | –
NS(=O)(=O)c1cc2c(cc1C(F)(F)F)NC(Cc1ccccc1)NS2(=O)=O (stereo not given) | -4.91% [at 30.3 µM] (inactive) | –
COc1cc(OC)nc(O[C@H](C(=O)O)C(OC)(c2ccccc2)c2ccccc2)n1 | 0.652% [at 30.3 µM] (inactive) | –
C=CCCC(=O)/C=C/C1C(C)=CCCC1(C)C (stereo not given) | 1.3% (inactive) | –
O=C(c1ccc(O)cc1O)c1ccc(O)cc1O | – | inactive
CC1=CC[C@@H](C(C)(C)O)CC1 | 2.74% (inactive) | –
CC(C)(O)C(=O)O | -0.598% (inactive) | –
CCCCCCCCS | 0.679% (inactive) | –
O=C(OC(=O)c1ccccc1)c1ccccc1 | 0.418% (inactive) | –
CCC/C=C/CO | 1.59% (inactive) | –
O=C(/C=C/c1ccccc1)OCc1ccccc1 | – | inactive
CC(C)(c1ccccc1)c1ccc(Nc2ccc(C(C)(C)c3ccccc3)cc2)cc1 | – | inactive

SMILES | activation | Potency
CSc1cnccn1 | 3.15% (inactive) | –
C=C(C)C(=O)OCCC(F)(F)C(F)(F)C(F)(F)C(F)(F)C(F)(F)C(F)(F)F | -4.88% (inactive) | –
c1ccc2c(c1)CCc1ccccc1N2 | – | inactive
CCCO[Si](OCCC)(OCCC)OCCC | -3.66% (inactive) | –
Cc1ccc(C(C)(C)O)cc1 | 2.33% (inactive) | –
CCCCC(CC)COCCC#N (stereo not given) | 1.3% (inactive) | –
CCCCCCC(C)(C)C(=O)O | -0.138% (inactive) | –
CCCC1O[C@@H]2C[C@H]3[C@@H]4CCC5=CC(=O)C=C[C@]5(C)[C@H]4[C@@H](O)C[C@]3(C)[C@]2(C(=O)CO)O1 (stereo not given in full) | – | inactive
c1ccc2ncccc2c1 | – | inactive
O=C(Nc1ccc(Cl)cc1)Nc1ccc(Cl)c(Cl)c1 | – | inactive
O=C[C@H](O)[C@@H](O)[C@H](O)[C@H](O)CO | -0.797% (inactive) | –
COC(=O)/C=C(/C)N | -4.06% [at 30.3 µM] (inactive) | –
C1CCC(SSC2CCCCC2)CC1 | 7.66% (inactive) | –
Cc1cc(C)c(C(=O)O)c(C)c1 | 1.67% (inactive) | –
CO[C@@H]1[C@@H](O[C@@H]2O[C@H](C)[C@@H](O[C@H]3C[C@@](C)(O)[C@@H](O)[C@H](C)O3)[C@H](N(C)C)[C@H]2O)[C@@H](CC=O)C[C@@H](C)[C@@H](O[C@@H]2CC[C@H](N(C)C)[C@@H](C)O2)/C=C/C=C/C[C@@H](C)OC(=O)C[C@H]1OC(C)=O | -2.11% [at 30.3 µM] (inactive) | –
CC(C)(c1cc(Br)c(O)c(Br)c1)c1cc(Br)c(O)c(Br)c1 | – | inactive
Cc1oc(C)c(C(=O)Nc2ccccc2)c1C | -2.45% (inactive) | –
CC(=O)CC(=O)Nc1ccc2[nH]c(=O)[nH]c2c1 | -0.485% (inactive) | –
CC(C)=C1CC[C@@H](C)CC1=O | 0.319% (inactive) | –
COc1ccc(C(=O)NCc2ccc(OCCN(C)C)cc2)cc1OC | 0.321% [at 30.3 µM] (inactive) | –
